Data: the supplement of paper PMC4022240
± gives the standard deviation.

Experiments:
Test in all cases: peptide microarray binding signal (635 nm), min-max normalized on array (fraction of array maximum); higher = stronger binding
[1] = target: T1, HaloTag-ATRX ADD domain (163-292)
T1 chain: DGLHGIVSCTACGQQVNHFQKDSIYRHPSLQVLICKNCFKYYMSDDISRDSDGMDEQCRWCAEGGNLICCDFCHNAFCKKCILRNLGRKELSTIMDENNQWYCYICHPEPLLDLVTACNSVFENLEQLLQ
Experimental: (§1)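 Histone 13-mer peptides were synthesized as cellulose conjugates with a C-terminal 20-atom PEG linker and printed in triplicate on nitrocellulose. The sequence given is the unmodified backbone; PTMs (Kme1/2/3, Kac, Sph/Tph, Rme/Rme2a/Rme2s, Rcit) are listed in the label and the 'peptide modifications' condition. Slides were probed at 4 °C for 1 h with biotin-labelled (HQ)5-HaloTag reader fusions (ATRX-ADD, ING2-PHD) then streptavidin-Alexa647, or with rabbit histone antibodies then anti-rabbit Alexa647. The mean 635 nm signal of the triplicate spots was scaled 0-1 between the lowest and highest values on each array.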

[2] = target: HaloTag-ING2 PHD (mouse Ing2 200-280)
Experimental: as §1

[3] = target: anti-H3K4me3 antibody ab8580
Experimental: as §1

[4] = target: anti-H3K9me3 antibody ab8898
Experimental: as §1

[5] = peptide region: H2A 11-23, peptide modifications: H2AK15ac, binder concentration: 1:2,000 dilution
[6] = peptide region: H2A 11-23, peptide modifications: H2AK15ac, binder concentration: 1:10,000 dilution
[7] = peptide region: H2B 1-13, peptide modifications: H2BK5ac H2BS6ph H2BK11ac, binder concentration: 1:2,000 dilution
[8] = peptide region: H2B 1-13, peptide modifications: H2BK5ac H2BS6ph H2BK11ac, binder concentration: 1:10,000 dilution
[9] = peptide region: H2B 7-19, binder concentration: 1:2,000 dilution
[10] = peptide region: H2B 7-19, binder concentration: 1:10,000 dilution
[11] = peptide region: H2B 1-13, peptide modifications: H2BK11ac, binder concentration: 1:2,000 dilution
[12] = peptide region: H2B 1-13, peptide modifications: H2BK11ac, binder concentration: 1:10,000 dilution
[13] = peptide region: H2A 11-23, peptide modifications: H2AT16ph, binder concentration: 1:2,000 dilution
[14] = peptide region: H2A 11-23, peptide modifications: H2AT16ph, binder concentration: 1:10,000 dilution

RAKAKTRSSRAGL [H2A 11-23 R A K A Kac T R S S R A G L]
peptide microarray binding signal ([1]; peptide region: H2A 11-23, peptide modifications: H2AK15ac, binder concentration: 50 nM): 0.00502 ± 0.00053 | peptide microarray binding signal ([1]; peptide region: H2A 11-23, peptide modifications: H2AK15ac, binder concentration: 500 nM): 0.00495 ± 0.00038 | peptide microarray binding signal ([2]; peptide region: H2A 11-23, peptide modifications: H2AK15ac, binder concentration: 10 nM): 0.00388 ± 5.4e-05 | peptide microarray binding signal ([2]; peptide region: H2A 11-23, peptide modifications: H2AK15ac, binder concentration: 100 nM): 0.0051 ± 0.00094 | peptide microarray binding signal [3, 5]: 0.000321 ± 6.7e-06 | peptide microarray binding signal [3, 6]: 0.00126 ± 4.3e-05 | peptide microarray binding signal [4, 5]: 0.0004228 ± 4.1e-06 | peptide microarray binding signal [4, 6]: 0.00121 ± 4.9e-05

PEPAKSAPAPKKG [H2B 1-13 P E P A Kac Sph A P A P Kac K G]
peptide microarray binding signal ([1]; peptide region: H2B 1-13, peptide modifications: H2BK5ac H2BS6ph H2BK11ac, binder concentration: 50 nM): 0.0021 ± 2.5e-05 | peptide microarray binding signal ([1]; peptide region: H2B 1-13, peptide modifications: H2BK5ac H2BS6ph H2BK11ac, binder concentration: 500 nM): 0.00276 ± 5.8e-05 | peptide microarray binding signal ([2]; peptide region: H2B 1-13, peptide modifications: H2BK5ac H2BS6ph H2BK11ac, binder concentration: 10 nM): 0.00603 ± 0.00058 | peptide microarray binding signal ([2]; peptide region: H2B 1-13, peptide modifications: H2BK5ac H2BS6ph H2BK11ac, binder concentration: 100 nM): 0.00206 ± 5.4e-05 | peptide microarray binding signal [3, 7]: 0.00364 ± 0.00027 | peptide microarray binding signal [3, 8]: 0.00131 ± 3.4e-05 | peptide microarray binding signal [4, 7]: 0.00131 ± 4.4e-05 | peptide microarray binding signal [4, 8]: 0.00185 ± 8e-05

APAPKKGSKKAVT [H2B 7-19 A P A P K K G S K K A V T]
peptide microarray binding signal ([1]; peptide region: H2B 7-19, binder concentration: 50 nM): 0.002382 ± 1.1e-05 | peptide microarray binding signal ([1]; peptide region: H2B 7-19, binder concentration: 500 nM): 0.00743 ± 0.0029 | peptide microarray binding signal ([2]; peptide region: H2B 7-19, binder concentration: 10 nM): 0.00328 ± 6.2e-05 | peptide microarray binding signal ([2]; peptide region: H2B 7-19, binder concentration: 100 nM): 0.00283 ± 4.6e-05 | peptide microarray binding signal [3, 9]: 0.0043 ± 0.0018 | peptide microarray binding signal [3, 10]: 0.00114 ± 1.2e-05 | peptide microarray binding signal [4, 9]: 0.00116 ± 9.9e-05 | peptide microarray binding signal [4, 10]: 0.001211 ± 1.2e-05

PEPAKSAPAPKKG [H2B 1-13 P E P A K S A P A P Kac K G]
peptide microarray binding signal ([1]; peptide region: H2B 1-13, peptide modifications: H2BK11ac, binder concentration: 50 nM): 0.00254 ± 0.00043 | peptide microarray binding signal ([1]; peptide region: H2B 1-13, peptide modifications: H2BK11ac, binder concentration: 500 nM): 0.001762 ± 1.6e-05 | peptide microarray binding signal ([2]; peptide region: H2B 1-13, peptide modifications: H2BK11ac, binder concentration: 10 nM): 0.0156 ± 0.012 | peptide microarray binding signal ([2]; peptide region: H2B 1-13, peptide modifications: H2BK11ac, binder concentration: 100 nM): 0.00113 | peptide microarray binding signal [3, 11]: 0.000774 ± 9.3e-05 | peptide microarray binding signal [3, 12]: 0.000342 ± 3.8e-06 | peptide microarray binding signal [4, 11]: 0.000302 ± 1.1e-05 | peptide microarray binding signal [4, 12]: 0.000404 ± 4.4e-06

RAKAKTRSSRAGL [H2A 11-23 R A K A K Tph R S S R A G L]
peptide microarray binding signal ([1]; peptide region: H2A 11-23, peptide modifications: H2AT16ph, binder concentration: 50 nM): 0.0047 ± 9.3e-05 | peptide microarray binding signal ([1]; peptide region: H2A 11-23, peptide modifications: H2AT16ph, binder concentration: 500 nM): 0.00824 ± 0.00034 | peptide microarray binding signal ([2]; peptide region: H2A 11-23, peptide modifications: H2AT16ph, binder concentration: 10 nM): 0.00364 | peptide microarray binding signal ([2]; peptide region: H2A 11-23, peptide modifications: H2AT16ph, binder concentration: 100 nM): 0.00794 ± 0.00055 | peptide microarray binding signal [3, 13]: 0.000472 ± 1.2e-05 | peptide microarray binding signal [3, 14]: 0.000913 | peptide microarray binding signal [4, 13]: 0.000347 ± 7e-06 | peptide microarray binding signal [4, 14]: 0.000807 ± 1.5e-05
